HCMV inh = blocks human cytomegalovirus replication; HFF cells, HCMV-luciferase reporter, 72 h; stronger effect = lower value; activity change, negative = inhibition, % at 57.5 µM; 4.5% of 410,000 active; AID 1259415; in the data active = activity change below about -60%; inconclusive = no clear call, values can overlap the other calls; inactive = above about -39%; note: % is set by controls: 0 for no effect and ±100 for the full control effect
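Inhibition of viral replication was scored as loss of reporter luminescence in HFFs infected with HCMV-luciferase (MOI 1 PFU/cell) for 72 h; compounds tested at 2 doses, normalized to buffer and Salinomycin controls.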
Sm TGR block = inhibitors of Schistosoma mansoni thioredoxin glutathione reductase; purified TGR, DTNB reduction, TNB absorbance 405 nm; AID 485364; Potency, µM (doses to about 114 µM), inactives show at the top dose activity change, negative = inhibition, actives largely listed as inhibitors; Q962Y6; 3% of 360,000 active; note: potency is the fitted concentration of half-maximal effect; % is set by controls: 0 for no effect and ±100 for the full control effect; nearly all actives have a fitted effect of over 60% in size
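Kinetic colorimetric format: TGR-catalysed, NADPH-driven DTNB reduction monitored via TNB absorbance. Enzyme dispensed at 20 nM; compound exposure 15 min at room temperature before reaction start.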
HCV inhibitor = blocks hepatitis C virus | Potency, µM (series often up to 41.8 µM), without a hit: at the highest dose activity change, negative = inhibition, most hits filed as inhibitors | Huh7.5.1 HCVcc-Cre infection, luciferase reporter, 44 h | 3.4% of 340,000 active; note: potency is the fitted concentration of half-maximal effect; % is set by controls: 0 for no effect and ±100 for the full control effect
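Infectious HCVcc-Cre (~0.5 moi) was added to cells just after compound, with cells seeded 4 h earlier at 1,000 per well. Luciferase activity after 44 h culture reported infection; substrate was incubated 15 min at room temperature before reading.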
SARS PLP yeast = SARS-CoV PLP inhibition in yeast; 0.19% of 330,000 active; Potency, µM (titrated, usually from 32.9 µM), for inactives: at the highest dose activity, positive = growth rescue, usual class: activators; S. cerevisiae expressing SARS-CoV PLpro, growth rescue; calls by dose curve; note: potency is the fitted concentration of half-maximal effect; 0% is about no effect; nearly all actives have a fitted effect of over 55% in size
Pf growth 96h = P. falciparum growth inhibition at 96 hours | 6.9% of 320,000 active | Potency, µM (series often up to 28.7 µM), without a hit: at the top dose activity change, negative = inhibition, hits mostly inhibitors | P. falciparum luciferase reporter growth, 96 h | AID 504834; note: potency is the fitted concentration of half-maximal effect; % is set by controls: 0 for no effect and ±100 for the full control effect
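P. falciparum expressing integrated firefly luciferase grown in erythrocytes (2% hematocrit, 0.05% parasitemia final) with compounds for 96 hours at 37 C, 5% CO2. Growth inhibition read as loss of luminescence after adding luciferase detection reagent.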
Pf growth 48h = inhibits P. falciparum growth in the first generation, 48 h. P. falciparum luciferase growth in erythrocytes, 48 h. 5.9% of 310,000 active. Potency, µM (top dose mostly 28.7 µM), for the others: top-dose activity change, negative = inhibition, actives largely listed as inhibitors; note: potency is the fitted concentration of half-maximal effect; % is set by controls: 0 for no effect and ±100 for the full control effect
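Read-out is firefly luciferase luminescence from an integrated reporter in P. falciparum, so falling signal marks reduced parasite growth. Infected erythrocytes were at 2% hematocrit and 0.1% parasitemia (final) in Albumax-supplemented RPMI 1640.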
* hit, by the source's call; ? = inconclusive; . = no result given; [ ] = remark or other dose. The list is not random: actives were taken first. Their share in the collection is about 15%. Unless noted, calls come from the whole dose curve; as a rule, active = well fitted curve in the direction sought with a large enough effect; inconclusive = small, poorly fitted or top-dose-only effect, or another doubt; inactive = no such curve, though single readings can be large; an effect the other way counts as inactive or inconclusive.

SMILES	HCMV inh	Sm TGR block	HCV inhibitor	SARS PLP yeast	Pf growth 96h	Pf growth 48h
CCOc1ccc(OCCCCn2ccnc2)cc1	-61.1*	-2.7%	-7.0%	-0.9%	-4.7%	-12.8%
COc1ccc(NC(=O)C2(C)CCCN(C(C)C)C2)cc1F (stereo unspecified)	-14.7	.	.	.	.	.
O=C1CN(C(=O)c2cc([N+](=O)[O-])ccc2Cl)C(c2ccc(F)cc2)c2cc(F)ccc2N1 (stereo unspecified)	?	-1.6%	-13.6%	1.0%	?	?
CS(=O)(=O)N1CCN(c2nnc(-c3ccccc3)c3ccccc23)CC1	14.9	6.3%	-3.8%	-1.3%	-6.7%	-23.5%
COc1ccc(N2CC(NC(=O)/C=C\c3ccc4c(c3)OCO4)CC2=O)cc1 (stereo unspecified)	56.4	5.2%	.	.	.	.
O=C(NC1CC1)c1ccc(CS(=O)c2ccc(Br)cc2)o1 (stereo unspecified)	-6.9	-31.1%	6.5%	-3.5%	10.4µM*	16.0%
O=c1[nH]c(CN2CCN(C/C=C/c3ccccc3)CC2)nc2cc(Cl)ccc12	0.7	-8.0%	14.1µM*	-3.1%	-5.0%	?
COc1ccc(-c2n[nH]c(C)c2-c2ccc(Cl)cc2)c(O)c1OC	?	-8.8%	14.1µM*	-5.8%	?	?
O=C(O)C1CCCN1C(=O)c1cccc(Cl)c1 (stereo unspecified)	21.8	.	.	.	.	.
CCN(CC)c1nc(Nc2ccc(Cl)cc2)nc(OCC#N)n1	-67.7*	2.6%	?	3.0%	.	-18.4%
COc1ccc(C(=O)Nc2nnc(-c3ccco3)s2)cc1	19.2	-9.7%	24.0%	10.2%	315.4%	.
CCOc1ccc(CNC(=O)CSc2nnc(C)c3c(C)n(-c4ccccc4)nc23)cc1	?	-4.0%	.	.	.	.
COc1ccc(OC)c2[nH]c(C(=O)N/N=C/c3ccccc3O)cc12	-92.5*	-9.0%	3.16µM*	2.8%	?	.
CCc1ccc(-n2c(C)cc(/C=N/NC(=O)c3ccncc3)c2C)cc1	-79.0*	.	?	-0.5%	164.4%	?
CCOC(=O)c1c(N)n(CCCOC(=O)c2ccco2)c2nc3ccccc3nc12	-20.8	2.8%	11.2µM*	0.2%	?	-6.0%
O=C(NCc1ccccc1Cl)c1ccc(NC(=O)c2nsc3ccccc23)cc1	23.1	-1.7%	.	.	.	.
CC(C)C[C@H](NC(=O)c1nc[nH]c1C(=O)N[C@@H](CC(C)C)C(=O)OCc1ccccc1)C(=O)OCc1ccccc1	84.2	-5.5%	?	-4.5%	11.7µM*	?
Cc1nc2cc(-c3ccccc3)nn2c(C)c1CCC(=O)NCc1cccc(Cl)c1	-11.9	-3.6%	.	.	.	.
Cc1ccc(C(=O)NC2CCN(S(=O)(=O)c3ccccc3F)CC2)cc1	?	-4.1%	9.9%	-4.3%	13.1µM*	-5.6%
CCCCN1C(=O)N(c2ccc(Br)cc2)C(=O)C1c1nnnn1-c1c(C)cccc1Cl (stereo unspecified)	-13.4	.	.	.	.	.
COCCCn1c(N)c(C(=O)OCCOC)c2nc3ccccc3nc21	6.6	-0.3%	-0.5%	6.1%	?	-16.7%
COc1ccc(/C=C/CN2CCCC(CO)(Cc3cccc(Cl)c3)C2)cc1 (stereo unspecified)	-25.8	19.6%	-8.4%	0.1%	12.4%	13.1µM*
Cc1ccc(-c2nnc(N3CCN(c4ccccn4)CC3)c3ccccc23)cc1	-38.1	2.9%	?	-3.0%	-9.4%	13.1µM*
Cc1nn(-c2ccccc2)c(N2CCCC2)c1/C=N/NC(=O)c1cc(-c2ccccn2)nc2ccccc12	79.1	-1.6%	3.98µM*	-3.1%	?	?
Cc1ccccc1-c1nc(CS(=O)CC(=O)NCc2ccccc2)c(C)o1 (stereo unspecified)	-0.2	22.4µM*	-8.4%	-0.8%	?	.
SMILES	HCMV inh	Sm TGR block	HCV inhibitor	SARS PLP yeast	Pf growth 96h	Pf growth 48h
c1ccc(CCNc2ccc3ncc(-c4cccc5ccccc45)n3n2)nc1	-34.7	.	.	.	.	.
Fc1ccc(N2Cc3ccccc3-n3nncc3C2)cc1	-104.4*	.	.	.	.	.
COc1ccc(-c2cc(C(=O)Nc3ccc(C)c(N)c3)c3ccccc3n2)cc1	-9.5	1.4%	11.2µM*	-10.5%	-33.5%	?
CS(=O)(=O)c1ccccc1C(=O)Nc1cccc(-c2nc3ccccc3o2)c1	-11.1	-0.4%	11.2µM*	-2.1%	10.0%	14.4%
Cc1sc2nc(C3CC3)nc(SCC(=O)NCc3ccco3)c2c1C	7.0	?	1.8%	5.5%	18.1%	-18.5%
COc1ccc(CCNCc2cc(C)n(-c3ccc(OC)cc3)c2C)cc1	16.0	50.1µM*	-18.8%	-3.0%	?	?
O=C(N/N=C/c1ccc(N2CCOCC2)s1)c1ccccc1Cl	49.9	-25.5%	?	3.1%	?	-29.7%
O=C(Nc1ccc(Cl)cc1)N1CCN(c2ccccc2)CC1	-24.5	-3.0%	?	-24.5%	11.7µM*	?
CC[C@H]1CN2CCC1C[C@@H]2[C@H](O)c1ccnc2ccc(OC)cc12 (stereo partly specified)	-25.2	.	-0.8%	.	.	.
CC(=O)Nc1nc(C)c(-c2csc(Nc3ccccn3)n2)s1	0.0	11.6%	10µM*	-3.7%	?	-1.8%
Brc1cccc(C=Nc2cccc3ncccc23)c1	45.5	.	0.2%	.	.	.
O=C(NC1CCN(Cc2ccccc2)CC1)c1cc(S(=O)(=O)Nc2ccc(F)cc2)ccc1Cl	-38.4	5.5%	?	1.9%	9.28µM*	9.28µM*
CCOC(=O)c1c(C)[nH]c(C)c1C(=O)CSc1nnc(-c2ccncc2)n1C	4.1	2.0%[11.4 µM]	23.5%	2.9%	2.0%	.
CC(C)Oc1ccc(CNC(=O)c2ccc(CS(=O)Cc3ccccc3Cl)o2)cc1 (stereo unspecified)	-15.9	44.7µM*	.	.	.	.
COCCN1C(=O)CCC1(C)C(=O)Nc1ccc2c(c1)OCCO2 (stereo unspecified)	38.3	.	.	.	.	.
COC(=O)[C@H](Cc1ccccc1)NC(=O)Cn1cnc2c(NCc3ccccc3)ncnc21	-10.1	.	?	-1.7%	.	.
O=[N+]([O-])c1ccc(-c2ccccc2)c([As](=O)(O)O)c1	-90.7*	2µM*	-23.7%	1.2%	2.08µM*	11.7µM*
